# Bioassay records from PubChem BioAssay.
# The list is not random: actives were taken first. Their share in the collection is about 9.5%.
# HPGD inh: inhibitors of human 15-hydroxyprostaglandin dehydrogenase (HPGD); purified HPGD, NADH fluorescence kinetic, PGE2 substrate; actives 4.3% (n = 150,000); Potency, µM, for the others: at the top dose activity change, negative = inhibition, usual class: inhibitors; P15428; active = well fitted inhibition curve with a large enough effect, not every such curve was filed as active; inconclusive = small, poorly fitted or top-dose-only effect, or another doubt; inactive = no such curve, though single readings can be large or run the other way
#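 NADH formation kinetics: reaction with 30 uM PGE2 and 1 mM NAD+ (final), 20 nM enzyme, Tris-HCl pH 8 with Tween 20, after 15 min compound preincubation at room temperature. Fluorescence change, last versus first of five reads.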
# Tau FP inhib: blocks human tau fibril formation measured by polarization; P10636; K18 P301L tau heparin fibrillization, Alexa594 FP, 6 h; Potency, µM (series often up to 57.7 µM), inactives show at the highest dose activity, negative = inhibition, usual class: inhibitors; actives 0.39% (n = 280,000); note: nearly all actives have a fitted effect of over 55% in size
# Target sequence (P10636 561-689 P618L limits assumed): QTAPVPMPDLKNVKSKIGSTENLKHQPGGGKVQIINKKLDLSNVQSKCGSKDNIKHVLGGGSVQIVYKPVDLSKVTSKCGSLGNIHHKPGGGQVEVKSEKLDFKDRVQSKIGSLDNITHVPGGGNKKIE
#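 Read-out: fluorescence polarization of Alexa 594-labeled tau (0.24 uM), 555 nm excitation, 632 nm emission. Mixtures held 15 uM unlabeled K18 P301L, compound and 20 uM heparin, pH 7 acetate buffer, incubated 6 hr at 37 C.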
# Tau ThT inhib: tau fibrillization inhibition (ThT binding); recombinant tau K18 P301L, heparin-induced fibrillization, ThT fluorescence; Potency, µM (titrated, usually from 57.4 µM), for the others: top-dose activity, negative = inhibition, usual class: inhibitors; actives 2.1% (n = 270,000); AID 1460; note: nearly all actives have a fitted effect of over 55% in size
#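 In this qHTS, human K18 P301L tau is incubated with compound and heparin for 6 hr at 37 C, and Thioflavin T fluorescence then reports fibril load.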
# NPSR antagonist: blocks cAMP signaling of the human neuropeptide S receptor; Q6W5P4; CHO-NPSR cells, cAMP TR-FRET, antagonist mode; Potency, µM (titrated, usually from 38.3 µM), inactives show at the top dose activity change, negative = inhibition, actives largely listed as inhibitors; actives 1% (n = 220,000); note: nearly all actives have a fitted effect of over 50% in size
# Tau fluor counter: counter-screen for tau fibril formation inhibitors; Potency, µM (series often up to 57.7 µM), inactives show at the highest dose activity change, negative = decrease; actives 0.93% (n = 280,000); tau K18 P301L (four-repeat tau fragment) Alexa594 fluorescence, heparin fibrillization; note: nearly all actives have a fitted effect of over 55% in size
#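 Human K18 P301L tau (15 uM unlabeled plus 0.24 uM Alexa 594-labeled, final) in 100 mM sodium acetate pH 7 was mixed with compound and 20 uM heparin and incubated 6 hr at 37 C.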
# ALDH1A1 inh: blocks purified human ALDH1A1 activity. actives 7.3% (n = 220,000). Potency, µM (series often up to 75.3 µM), for the others: at the highest dose activity, negative = inhibition, actives largely listed as inhibitors. Purified ALDH1A1, NADH fluorescence, propionaldehyde substrate. P00352; active = well fitted inhibition curve with a large enough effect, not every such curve was filed as active; inconclusive = small, poorly fitted or top-dose-only effect, or another doubt; inactive = no such curve, though single readings can be large or run the other way;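 note: plate controls were no enzyme wells and a reference inhibitor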
# Target sequence (P00352 whole entry, looked up): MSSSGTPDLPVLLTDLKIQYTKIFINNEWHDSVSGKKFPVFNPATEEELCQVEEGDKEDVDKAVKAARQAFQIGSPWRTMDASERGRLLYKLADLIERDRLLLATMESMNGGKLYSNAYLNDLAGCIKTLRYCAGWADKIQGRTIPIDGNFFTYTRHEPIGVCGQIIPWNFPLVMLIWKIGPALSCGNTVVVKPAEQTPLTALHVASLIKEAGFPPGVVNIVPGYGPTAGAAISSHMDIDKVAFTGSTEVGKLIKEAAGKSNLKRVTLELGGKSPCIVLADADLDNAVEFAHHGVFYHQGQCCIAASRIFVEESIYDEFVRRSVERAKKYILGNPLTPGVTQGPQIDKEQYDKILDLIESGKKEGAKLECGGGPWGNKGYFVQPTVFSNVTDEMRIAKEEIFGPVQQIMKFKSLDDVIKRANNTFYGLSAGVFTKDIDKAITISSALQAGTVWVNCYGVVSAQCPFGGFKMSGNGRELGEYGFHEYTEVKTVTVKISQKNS
# * marks the source's active call; other numbers are inactive results; u = inconclusive; x = not tested or not shown; ! = repeats disagree; [ ] = remark or other dose. Unless noted, calls come from the whole dose curve; as a rule, active = well fitted curve in the direction sought with a large enough effect; inconclusive = small, poorly fitted or top-dose-only effect, or another doubt; inactive = no such curve, though single readings can be large; an effect the other way counts as inactive or inconclusive. Unless noted, % is set by controls: 0 for no effect and ±100 for the full control effect; potency is the fitted concentration of half-maximal effect.
SMILES,HPGD inh,Tau FP inhib,Tau ThT inhib,NPSR antagonist,Tau fluor counter,ALDH1A1 inh
CC(C)CCNC(=O)COc1ccc(N(C)S(=O)(=O)c2ccc(F)cc2)cc1,x,-0.7%,-0.5%,-20.2%,-10.8%,10.9%
COC(=O)CN1C(=O)S/C(=C/c2cc(C)n(C)c2C)C1=O,-1.2%,2.4%,-9.3%,-18.3%[46.1 µM],-6.8%,14.1µM*
Cc1cc(=O)n(CC(=O)Nc2ccc([N+](=O)[O-])cc2)c(-n2nc(C)cc2C)n1,x,-12.8%,u,x,u,x
COc1ccc(/C=C2\SC(=S)N(NC(=O)c3csc4c3CCCC4)C2=O)cc1,-8.7%,5.9%,u,-21.5%[46.1 µM],-16.1%,-9.1%
Cc1cc(C(=O)N/N=C/c2cccc([N+](=O)[O-])c2)c2ccccc2n1,-9.7%,-7.5%,u,6.1%,-8.4%,u
CCn1c(=O)n(CC)c2cc(N3CCCCC3)c(NC(=O)Nc3cc(C)cc(C)c3)cc21,x,10.8%,-12.3%,x,-18.5%,x
CC1(C)OC(c2ccccc2)=C/C(=C/C=C2C(=O)c3ccccc3C2=O)O1,x,u,u,22.3%,-2.6%,-15.3%
Oc1ccc2oc3c(c2c1/C=N/n1cnnc1)CCCC3,u,0.7%,2.0%,-14.2%[46.1 µM],-4.6%,u
CCNc1ncc2nc(-c3cccs3)c(=O)n(CCc3ccccc3)c2n1,x,x,x,x,x,-1.3%
CCC/C=N/NC(=O)c1cccc(Br)c1,x,-1.5%,u,4.7%,-6.1%,25.1µM*
Cc1ccc(-c2[nH]c(-c3ccc(C(=O)O)cc3)nc2-c2ccccc2)cc1,u,7.1%,-17.8%,-37.4%,-18.3%,u
CCSc1ncc(/C=N/Nc2ccc(F)cc2)n1C,-14.5%,5.0%,8.91µM*,-20.9%[46.1 µM],u,u
CC/C(=N\NC(=O)c1ccc(N(C)C)cc1)c1ccccc1,-18.8%,-4.6%,u,2.8%,-5.7%,28.2µM*
S=c1[nH]nc(-c2ccc(Cl)cc2)n1/N=C/C=C/c1ccco1,x,-4.0%,u,-58.1%,u,x
Cc1ccc(S(=O)(=O)c2nc(-c3cccs3)oc2SCc2ccc(F)cc2)cc1,x,-10.7%,-6.0%,x,u,x
COc1ccc(N2C(=O)C(Cl)=C(N3CCCC(C)C3)C2=O)cc1 (centres undefined),-9.8%,28.2µM*,15.8µM*,-28.2%[46.1 µM],u,-15.0%
CCc1ccccc1NC(=O)N1CCN(c2cc(-c3noc(C)n3)ccc2C)CC1,x,-4.5%,-7.6%,x,-14.8%,x
Cc1ccc(NC(=S)NC(=O)c2ccccc2)cc1NC(=S)NC(=O)c1ccccc1,x,1.9%,u,u,u,3.55µM*
CCn1c(C)c(/C=N/Nc2nc3ccccc3s2)c2ccccc21,u,1.4%,7.08µM*,-27.6%[46.1 µM],7.08µM*[quencher],u
Cc1ccc(S(=O)(=O)/N=C2/NC(=O)/C(=C/c3cccnc3)S2)cc1,20µM*,u,-12.4%,-11.1%[46.1 µM],-0.9%,2.9%
CCOC(=O)c1sc(NC(=O)C(C)Oc2ccc(OC)cc2)c(C(=O)OCC)c1C (centres undefined),x,-11.9%,-9.8%,x,-19.7%,x
CCn1c(=O)c(C(=O)Nc2nc3ccccc3[nH]2)c(O)c2ccccc21,-7.5%,-3.5%,u,3.16µM*,-14.8%,8.7%
CCOc1ccccc1NC(=O)C(OC(=O)c1ccc(O)cc1)c1ccccc1 (centres undefined),-10.4%,22.4µM*,4.7%,u,u,7.94µM*
CCOc1ccccc1NC(=O)Cn1c(=O)n(Cc2nc(C)no2)c(=O)c2ccccc21,x,-5.3%,9.0%,x,1.9%,x
C#CCN1C(=O)S/C(=C/c2cc(C)n(CC)c2C)C1=O,x,2.7%,-0.4%,u,-4.6%,7.51µM*
SMILES,HPGD inh,Tau FP inhib,Tau ThT inhib,NPSR antagonist,Tau fluor counter,ALDH1A1 inh
COc1cccc(C(=O)/C=C/Nc2cc(C)ccc2O)c1,u,6.5%,3.55µM*,u,15.8µM*[quencher],25.1µM*
O=C(CSc1nnnn1Cc1ccccc1)Nc1ccc2c(c1)OCO2,-21.6%,-1.8%,2.4%,-8.7%[46.1 µM],3.4%,-46.9%
CCS(=O)(=O)c1nc(S(=O)(=O)c2ccc(C)cc2)c(NCCCOC)s1,x,-13.9%,6.8%,x,-11.9%,x
O=C(NCc1ccccc1C(F)(F)F)C12CN(Cc3ccccc3)CC1C(c1ccc([N+](=O)[O-])cc1)=NO2 (centres undefined),-17.4%,11.9%,0.6%,-29.9%[46.1 µM],-19.6%,25.1µM*
Cc1c(NC(=O)COC(=O)c2ccc(S(=O)(=O)N3CCOCC3)cc2)c(=O)n(-c2ccccc2)n1C,x,4.3%,8.0%,10.5%,10.3%,10.4%
Cc1cccc(NC(=O)c2ccc(NC(C)c3ccccc3)c([N+](=O)[O-])c2)n1 (centres undefined),x,6.6%,u,-28.5%,u,-12.7%
CCCCn1c(=O)c2oc3ccccc3c2n(Cc2ccc(OC)cc2)c1=O,x,-1.8%,2.1%,x,-8.8%,x
COC(=O)[C@@H]1C[C@@]2(O)[C@H](O)[C@H](O)[C@H](O)C[C@H]2N1Cc1ccc(N2CCN(C)CC2)cc1,-16.8%,u,u,x,-21.3%,22.4µM*
O=C(Cc1ccc2c(c1)OCCO2)c1c(O)cc(O)cc1O,20µM*,7.9%,-14.2%,-20.8%[46.1 µM],-28.8%,u
CC(C)(C)Nc1nc(N2CCCC2)nc(N2CCCC2)n1,-6.5%,-5.3%,-15.9%,-17.5%[46.1 µM],-8.5%,0.501µM*
COc1cccc(C(CC(=O)NCc2ccco2)NS(=O)(=O)c2ccc(C)cc2)c1OC (centres undefined),-9.4%,-1.4%,-15.8%,5.0%[46.1 µM],-4.0%,20µM*
Cc1ccc(C(NC(=O)N2CCOCC2)C(Cl)Cl)cc1F (centres undefined),4.5%,-4.6%,-3.8%,27.3%,2.9%,20µM*
Cn1nc(-c2ccc(N3CCCCC3)c(NC(=O)c3ccco3)c2)c2ccccc2c1=O,-28.5%,u,u,u,-21.4%,31.6µM*
COc1ccc(-c2ccc(/C=C3/C(=N)N4C=CSC4=NC3=O)o2)c([N+](=O)[O-])c1,u,-16.0%,1.78µM*,-14.3%,u,7.0%
COCCn1c(SCC(=O)c2ccc3c(c2)OCCO3)nnc1C(C)C,-8.8%,-15.1%,u,-9.7%[46.1 µM],-5.6%,10µM*
N#C/C(=C/c1ccc([N+](=O)[O-])cc1)C(=O)Nc1ccccc1O,-2.8%,-0.7%,u,-11.0%,-21.4%,7.94µM*
C=C(C)C(=O)/C=C/c1ccc(C(F)(F)F)cc1,-4.5%,3.1%,-0.9%,x,2.6%,10.1%
C/C(=N\NC(=S)Nc1ccc(F)cc1)C1CC1,0.0%,13.1%,u,-9.1%[46.1 µM],-27.2%,15µM*
O=c1oc2ccccc2c(N2CCCCC2)c1CN1CCCCC1,-20.3%,3.8%,-1.0%,0.2%,-7.8%,14.1µM*
CC(C)C(=O)Nc1ccc(S(=O)(=O)Nc2nccc(/C=C/c3ccccc3)n2)cc1,-9.6%,-1.6%,-10.9%,-19.8%,4.1%,u
CC1CCCN(C2=C(Cl)C(=O)N(c3cccc(Cl)c3)C2=O)C1 (centres undefined),-19.7%,17.8µM*,14.1µM*,-44.2%,u,u
Cc1ccc(NC(=O)CSCc2cc(=O)c3ccccc3[nH]2)c(C)c1,x,-11.9%,-11.2%,x,-9.1%,x
O=C(C1CCCN(S(=O)(=O)c2ccc(F)cc2)C1)N(Cc1cccs1)C1CC1 (centres undefined),-3.5%,-2.1%,-10.2%,-25.6%[46.1 µM],-11.2%,17.8µM*
Cc1ccc(CSc2nnc(C)c(=O)[nH]2)cc1,x,4.5%,1.3%,6.1%,-0.8%,10.8%
